# FUS suppressor: qHTS for Suppressors of FUS Proteinopathy: Primary screen using FUS-linked yeast assay | S. cerevisiae FUS-expressing, growth rescue, OD600, 24 h | Potency, µM (titrated, usually from 76.6 µM), usual class: activators | 390,000 compounds, 0.24% hits; further: nearly all actives have a fitted effect of over 55% in size
#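 Read-out: OD at 600 nm after 24hr at 30C, reporting rescue of FUS-induced yeast toxicity. Cells at OD 0.005 in galactose (2%) minimal medium; compounds tested in a dilution series; CP55940 titration from 92uM final as control.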
# aSyn rescue: qHTS of alpha-syn Inhibitors | Potency, µM (top dose mostly 46.1 µM), hits mostly activators | 370,000 compounds, 0.14% hits | Yeast expressing alpha-synuclein, growth rescue, BacTiter-Glo, 24 h; further: nearly all actives have a fitted effect of over 65% in size
#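 Galactose-induced alpha-syn yeast (OD600=0.02, raffinose-pregrown) + pinned cpd, 24 hr, 30 deg C; growth by BacTiter-Glo luminescence. Growth restoration scores as activation.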
# TDP43 rescue: qHTS of TDP-43 Inhibitors | 410,000 compounds, 1.8% hits | Potency, µM (series often up to 46.1 µM), usual class: activators | TDP-43 expressing yeast growth rescue, BacTiter-Glo, 24 h; further: nearly all actives have a fitted effect of over 50% in size
#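 Readout is BacTiter-Glo luminescence of cell growth, so inhibitors register as activators. TDP-43-expressing yeast at OD600=0.02 in galactose medium, after raffinose pregrowth to mid-log, were incubated with compound for 24 hr at 30 deg C.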
# Abeta yeast res: qHTS for compounds that reverse cellular toxicity of Amyloid beta (A-beta) peptide in yeast: Primary Screen | yeast expressing A-beta42, growth rescue, OD600, 48 h; response scale: 0% DMSO, 100% iron-clioquinol control | Potency, µM (doses to about 46.1 µM), actives largely listed as activators | 410,000 compounds, 0.063% hits | AID 1347071, 2019; further: nearly all actives have a fitted effect of over 55% in size
#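 Growth rescue measured by 600 nm absorbance after 48 h yeast culture at 30 C with compound. Values normalized between DMSO and an equimolar ferric chloride plus clioquinol control.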
# A number is an active result; 0 = inactive; ? = inconclusive; - = not tested or not shown; ! = not active in a repeat; [ ] = remark or other dose. The list is not random: actives were taken first. Their share in the collection is about 2.1%. The call rests on the fitted dose curve; in most records, active means well fitted curve in the direction sought with a large enough effect; inconclusive means small, poorly fitted or top-dose-only effect, or another doubt; inactive means no such curve, though single readings can be large; an effect the other way counts as inactive or inconclusive.
SMILES,FUS suppressor,aSyn rescue,TDP43 rescue,Abeta yeast res
O=C(O)c1cccc(S(=O)(=O)NCC(=O)N2CCN(c3ccccn3)CC2)c1,0,-,-,-
Cc1cc(C=O)c(C)n1-c1ccc(N2CCCCC2)c([N+](=O)[O-])c1,0,0,18µM,0
Cc1cccc(CN2C(=O)[C@@H]3Cc4c([nH]c5ccccc45)C(C)(C)N3C2=O)c1,0,-,-,7.94µM
C=CC[C@@H]1NN2C(=O)[C@@H](C)[C@@H]3c4ccccc4C=NN3[C@@H]2c2ccccc21,0,-,-,-
CCc1ccc([C@H]2C(C(=O)O)=C[C@@H](C(C)(C)C)N2S(=O)(=O)c2ccc(C)cc2)cc1,0,0,14µM,0
O=C(c1ccco1)N1CCN(c2nc3ccc(Cl)cc3s2)CC1,0,-,11µM,0
COC(=O)[C@]1(C)CN(C(=O)OC(C)(C)C)C2=C1C(=O)C[C@@](C)(C(=O)OC(C)(C)C)C2,0,-,-,-
N#C/C(=C\c1ccc([N+](=O)[O-])cc1)c1ccccn1,0,0,13µM,0
O=C(NCCc1csc(-c2ccc(Cl)cc2)n1)c1ccco1,0,0,16µM!,0
C/C(C=NNC(=O)CSc1nc2ccccc2n1C)=C\c1ccccc1,0,-,-,-
COC(=O)[C@]12C[C@H](CC(=O)N3CCC(c4ccccc4)CC3)C(=O)N(Cc3ccccc3)C1=C[C@H](COCc1ccccc1)O[C@@H]2C,12.6µM,-,-,-
CCOC(=O)N/N=C/c1ccc(C)o1,0,0,0,0
CCc1ccc(-c2nnn(CCC(=O)OC)n2)cc1,0,0,16µM,0
COC(=O)[C@]12C[C@H](CC(=O)N3CCSCC3)C(=O)N(Cc3ccc4c(c3)OCO4)C1=C[C@H](C(C)C)O[C@@H]2C1CC1,0,-,-,-
COc1ccccc1CNC(=O)C(C)n1c(=O)cc(-c2ccccc2)c2c(C)nn(C)c21 (configuration not stated),?,-,16µM,0
O=C(CCSCc1cnn(-c2ccccc2)c1-n1cccc1)NCc1ccc(Cl)cc1,0,-,20µM,?
COc1ccc(C(=O)CC2(C(=O)O)CCCCC2)cc1,0,0,16µM,0
O=C(CSc1nc2ccccc2c(=O)[nH]1)Nc1ccc([N+](=O)[O-])cc1,0,0,0,0
COc1ccc(CN2CSC(=S)N(Cc3ccc(OC)cc3)C2)cc1,0,0,32µM,0
C/C(N)=C(/C#N)C(=O)CSc1nnc(Nc2cccc(C)c2C)s1,0,0,0,0
CN(C)c1ccc(/C=C2\CCc3cc(N)ccc32)cc1,-,0,-,-
CCN(CC)C(=O)Cn1nc(Cc2ccncc2)c2ccccc2c1=O,0,-,-,-
O=C(CC(=O)c1ccccc1)c1ccccc1,-,0,0,0
CCc1ccc(NC(=O)CC2C(=O)N(c3cccc(C)c3)C(=O)N2Cc2ccco2)cc1 (configuration not stated),0,-,0,0
COCCN1C(=O)/C(=C/c2cc3c(cc2Br)OCO3)NC1=S,0,0,20µM,0
SMILES,FUS suppressor,aSyn rescue,TDP43 rescue,Abeta yeast res
C/C(=N\O)c1ccc2c3ccccc3n(C)c2c1,0,0,0,0
CC(NC(=O)OC(C)(C)C)C(=O)Oc1cc2oc(=O)cc(-c3ccccc3)c2cc1Cl (configuration not stated),-,0,4.47µM,0
COC(=O)c1sccc1NC(=O)Nc1cc(OC)ccc1OC,0,0,17.8µM,0
O=C1COc2ccccc2N1Cc1ccc(Cl)cc1,0,0,20µM,0
CCOC(=O)CNC(=S)N(Cc1ccccc1F)C1CCCCC1,0,0,?,7.1µM
CCOC(=O)C1=CN(Cc2cccc(F)c2)S(=O)(=O)NC1c1ccc(F)c(Cl)c1 (configuration not stated),0,0,0,0
CC(C)(C)n1nnnc1C(c1cccnc1)N1CCN(c2ccccn2)CC1 (configuration not stated),0,0,0,0
O=C(NC1CCCCC1)c1ccc(-c2ccccc2F)o1,-,0,13µM,0
O=C1c2ccccc2-c2onc3ccc(Oc4ccccc4)c1c23,-,?,7.1µM,0
Brc1ccc(Cn2c(-c3cncs3)nc3ccccc32)cc1,0,0,?,0
O=C(NCc1ccccc1)C1CCN(c2nc(-c3ccc(Br)cc3)cs2)CC1,0,-,-,-
COc1ccccc1Nc1nc(-c2cccc([N+](=O)[O-])c2)cs1,0,0,22.4µM,0
COc1ccc(OCCn2cnc(Cl)c2Cl)cc1,0,0,0,0
CCOC(=O)Cn1cc(CN2C(C(=O)OC)CN(Cc3ccc(Cl)cc3)CCS2(=O)=O)nn1 (configuration not stated),0,-,-,-
CC(C)c1ccc(/C=C/C2=NNC(=O)CC2)cc1,0,0,11.2µM,0
Cc1ccc(S(=O)(=O)Nc2ccc3nc(-c4ccc(F)cc4)oc3c2)cc1,0,-,0,0
FC(F)(F)c1cccc(NC(=S)NCc2ccccc2)c1,0,0,14.1µM,?
C[C@@H](CO)N(CCc1cn(Cc2ccccc2)nn1)S(=O)(=O)c1ccccc1Br,0,-,-,-
O=C(CC(=O)c1ccncc1)c1ccccc1,-,20µM,?,0
Cc1ccccc1-c1nc(CNC(=O)NC2CCCCC2)c(C)o1,0,-,0,0
Cc1ccc(S(=O)(=O)N2[C@@H](c3ccccc3)C(C(=O)O)=CC[C@H]2c2cccc(Cl)c2)cc1,0,0,35.5µM,0
COCCCNc1nc2ccccc2nc1NS(=O)(=O)c1ccc(Cl)cc1,0,0,0,0
CCCCCCCCN1C(=O)[C@H](CC(=O)N2CCCC2)C[C@@]2(C(=O)OC)CCCCC=C12,6.3µM,0,0,?
Cn1cc(C(=O)N2CCN(c3cccc(C(F)(F)F)c3)CC2)c2c3ccccc3n(C)c2c1=O,?,-,28µM,0
CC1(C(=O)Nc2ccc(F)cc2F)CCN1C(=O)Cc1ccccc1Cl (configuration not stated),0,0,0,0
SMILES,FUS suppressor,aSyn rescue,TDP43 rescue,Abeta yeast res
Cc1ccc(-c2ccc(CCC(=O)O)n2C(C)C)cc1,0,0,35.5µM,0
O=C(c1ccc(Cl)c(Cl)c1)N1CCN(c2ccnc3cc(Cl)ccc23)CC1,0,-,-,-
CC(C)(C)c1ccc(C(=O)NNc2cc(N3CCCCC3)nc(N3CCCCC3)n2)cc1,?,0,0,0
O=C(Nc1ccc2c(c1)Cc1ccccc1-2)NC1CCCCN(Cc2cccc(Cl)c2)C1=O (configuration not stated),0,-,-,-
N#CCC(=O)N1CC2(CC(c3cccc(NC(=O)COc4ccc(Cl)cc4)c3)=NO2)C[C@@H]1C(N)=O (some centres not stated),0,0,0,0
O=[N+]([O-])c1cc(/C=N/O)ccc1Sc1ccccc1,0,0,3.2µM,0
CCOc1nc(OCC)nc(N2CCC(C)CC2)n1,0,0,0,0
NC(=O)NOCc1ccc(Cl)cc1Cl,0,0,0,0
O=S(=O)(c1ccc(C(F)(F)F)cc1)N1CCN(c2nc(-c3cccs3)nc3ccccc23)CC1,-,0,-,-
O=C(COC(=O)c1cc([N+](=O)[O-])ccc1N1CCOCC1)NCc1ccccc1,0,0,0,0
CCCCc1ccc(/C=C(\C#N)C(N)=S)s1,0,0,20µM,?

# Source: PubChem BioAssay
